{
  "source": "paper PMC7862700",
  "about": "“An all-to-all approach to the identification of sequence-specific readers for epigenetic DNA modifications on cytosine”",
  "experiment_in_all_cases": "DAPPL (digital affinity profiling via proximity ligation, sequencing); 10 mM Tris-HCl pH 7.5, 50 mM NaCl, 1 mM DTT, 4% glycerol, room temperature, 30 min; GST-TFs on glutathione beads, 16-mer random dsDNA library, 0.1% formaldehyde crosslink after washing; high values mean tight binding",
  "key": {"FLI1": {"molecular_target": "T1, FLI1 (Homo sapiens, UniProt Q01543 1-452)", "T1 sequence": "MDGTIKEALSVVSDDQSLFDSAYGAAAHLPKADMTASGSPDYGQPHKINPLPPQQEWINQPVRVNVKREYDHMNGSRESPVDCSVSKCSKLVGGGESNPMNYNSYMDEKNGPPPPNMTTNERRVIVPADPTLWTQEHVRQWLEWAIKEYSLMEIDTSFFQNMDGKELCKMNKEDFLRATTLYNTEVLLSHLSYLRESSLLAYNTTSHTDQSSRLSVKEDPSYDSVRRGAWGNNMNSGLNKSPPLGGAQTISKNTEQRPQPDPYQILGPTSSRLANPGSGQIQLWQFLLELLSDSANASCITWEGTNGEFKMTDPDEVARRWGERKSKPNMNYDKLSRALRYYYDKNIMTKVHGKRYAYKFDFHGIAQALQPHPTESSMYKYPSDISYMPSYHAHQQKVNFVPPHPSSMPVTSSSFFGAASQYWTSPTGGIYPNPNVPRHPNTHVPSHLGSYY", "conditions": "protein: recombinant; tags: N-terminal GST; dsDNA, one strand shown", "method_in_brief": "(§1)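 Binding signal is given per hexamer as its read frequency for a factor divided by its frequency in the tag-only sample. GST-fused human transcription factors were expressed in yeast, captured on glutathione beads, barcoded with DNA and pooled with that sample, then incubated with 200 nmole of a 16-mer random double-stranded DNA library in Tris/NaCl/DTT/glycerol buffer for 30 min at room temperature. The pools were then washed, crosslinked, proximity-ligated, amplified by PCR and sequenced on an Illumina NextSeq500.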"}, "ELK1": {"molecular_target": "T2, ELK1 (Homo sapiens, UniProt P19419 1-428)", "T2 sequence": "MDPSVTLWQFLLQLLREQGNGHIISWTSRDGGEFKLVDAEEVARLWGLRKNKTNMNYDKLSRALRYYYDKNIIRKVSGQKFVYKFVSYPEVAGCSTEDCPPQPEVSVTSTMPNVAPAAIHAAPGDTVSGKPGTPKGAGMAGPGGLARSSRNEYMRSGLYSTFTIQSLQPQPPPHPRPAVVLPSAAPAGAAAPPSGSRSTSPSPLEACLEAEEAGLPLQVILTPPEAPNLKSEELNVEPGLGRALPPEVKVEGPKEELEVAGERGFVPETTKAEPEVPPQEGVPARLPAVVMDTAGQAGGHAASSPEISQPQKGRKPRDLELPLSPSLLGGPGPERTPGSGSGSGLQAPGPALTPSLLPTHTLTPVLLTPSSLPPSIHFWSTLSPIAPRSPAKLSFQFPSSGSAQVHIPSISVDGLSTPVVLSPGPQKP", "conditions": "protein: recombinant; tags: N-terminal GST; dsDNA, one strand shown", "method_in_brief": "as §1"}, "GABPA": {"molecular_target": "T3, GABPA (Homo sapiens, UniProt Q06546 1-454)", "T3 sequence": "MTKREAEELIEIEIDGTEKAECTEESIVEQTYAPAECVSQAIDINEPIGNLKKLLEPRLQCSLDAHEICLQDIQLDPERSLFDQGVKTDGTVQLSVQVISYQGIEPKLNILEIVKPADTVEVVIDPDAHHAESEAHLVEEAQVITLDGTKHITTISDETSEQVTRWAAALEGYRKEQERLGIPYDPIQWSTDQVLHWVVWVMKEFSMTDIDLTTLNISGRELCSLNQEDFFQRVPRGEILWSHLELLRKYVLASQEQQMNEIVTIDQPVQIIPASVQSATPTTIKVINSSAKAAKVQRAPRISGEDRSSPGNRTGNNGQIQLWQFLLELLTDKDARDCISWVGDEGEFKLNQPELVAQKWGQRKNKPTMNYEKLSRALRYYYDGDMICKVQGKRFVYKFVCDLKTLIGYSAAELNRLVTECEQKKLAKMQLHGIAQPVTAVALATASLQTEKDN", "conditions": "protein: recombinant; tags: N-terminal GST; dsDNA, one strand shown", "method_in_brief": "as §1"}, "ERG": {"molecular_target": "T4, ERG (Homo sapiens, UniProt P11308 1-479)", "T4 sequence": "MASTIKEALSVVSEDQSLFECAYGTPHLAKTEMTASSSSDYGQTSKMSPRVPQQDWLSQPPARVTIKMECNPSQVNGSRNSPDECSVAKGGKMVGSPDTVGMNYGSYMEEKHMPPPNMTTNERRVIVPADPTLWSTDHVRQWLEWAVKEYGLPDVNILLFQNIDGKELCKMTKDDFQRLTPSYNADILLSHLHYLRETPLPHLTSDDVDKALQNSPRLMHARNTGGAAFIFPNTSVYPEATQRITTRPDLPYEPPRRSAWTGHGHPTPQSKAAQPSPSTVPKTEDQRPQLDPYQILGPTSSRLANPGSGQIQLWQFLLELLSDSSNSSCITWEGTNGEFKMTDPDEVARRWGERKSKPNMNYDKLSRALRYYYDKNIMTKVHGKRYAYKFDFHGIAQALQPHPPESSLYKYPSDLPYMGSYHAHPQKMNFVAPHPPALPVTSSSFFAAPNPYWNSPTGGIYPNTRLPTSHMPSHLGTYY", "conditions": "protein: recombinant; tags: N-terminal GST; dsDNA, one strand shown", "method_in_brief": "as §1"}, "ELF1": {"molecular_target": "ELF1 (Homo sapiens, UniProt P32519 1-619)", "sequence (P32519 whole entry)": "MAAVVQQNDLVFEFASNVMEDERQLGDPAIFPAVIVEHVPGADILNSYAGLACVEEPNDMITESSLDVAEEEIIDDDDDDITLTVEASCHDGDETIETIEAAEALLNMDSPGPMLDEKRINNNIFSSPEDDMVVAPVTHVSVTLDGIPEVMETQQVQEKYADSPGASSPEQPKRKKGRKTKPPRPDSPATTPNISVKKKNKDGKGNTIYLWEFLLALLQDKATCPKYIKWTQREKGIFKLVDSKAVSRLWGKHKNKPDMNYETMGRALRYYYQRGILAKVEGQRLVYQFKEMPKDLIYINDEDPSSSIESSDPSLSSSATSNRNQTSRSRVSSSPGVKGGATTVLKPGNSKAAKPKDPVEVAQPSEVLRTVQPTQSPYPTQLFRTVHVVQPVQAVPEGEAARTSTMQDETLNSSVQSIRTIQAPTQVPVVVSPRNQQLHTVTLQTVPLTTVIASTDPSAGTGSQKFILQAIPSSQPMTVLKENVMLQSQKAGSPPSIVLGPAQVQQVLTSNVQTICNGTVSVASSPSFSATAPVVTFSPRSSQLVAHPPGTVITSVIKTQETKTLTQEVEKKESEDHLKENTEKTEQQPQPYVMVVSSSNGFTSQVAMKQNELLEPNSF", "conditions": "protein: recombinant; tags: N-terminal GST; dsDNA, one strand shown", "method_in_brief": "as §1"}, "EHF": {"molecular_target": "T5, EHF (Homo sapiens, UniProt Q9NZC4 1-300)", "T5 sequence": "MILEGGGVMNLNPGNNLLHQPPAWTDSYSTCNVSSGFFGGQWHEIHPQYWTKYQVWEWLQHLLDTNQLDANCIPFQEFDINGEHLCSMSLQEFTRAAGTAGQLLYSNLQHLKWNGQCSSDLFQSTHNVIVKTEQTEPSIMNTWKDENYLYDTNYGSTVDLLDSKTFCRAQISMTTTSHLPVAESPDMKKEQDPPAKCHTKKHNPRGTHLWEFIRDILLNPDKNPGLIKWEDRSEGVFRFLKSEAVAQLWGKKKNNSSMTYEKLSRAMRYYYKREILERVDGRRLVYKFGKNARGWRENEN", "conditions": "protein: recombinant; tags: N-terminal GST; dsDNA, one strand shown", "method_in_brief": "as §1"}, "SPI1": {"molecular_target": "SPI1 (Homo sapiens, UniProt P17947 1-270)", "conditions": "protein: recombinant; tags: N-terminal GST; dsDNA, one strand shown", "method_in_brief": "as §1"}, "SPIB": {"molecular_target": "SPIB (Homo sapiens, UniProt Q01892 1-262)", "sequence (Q01892 whole entry)": "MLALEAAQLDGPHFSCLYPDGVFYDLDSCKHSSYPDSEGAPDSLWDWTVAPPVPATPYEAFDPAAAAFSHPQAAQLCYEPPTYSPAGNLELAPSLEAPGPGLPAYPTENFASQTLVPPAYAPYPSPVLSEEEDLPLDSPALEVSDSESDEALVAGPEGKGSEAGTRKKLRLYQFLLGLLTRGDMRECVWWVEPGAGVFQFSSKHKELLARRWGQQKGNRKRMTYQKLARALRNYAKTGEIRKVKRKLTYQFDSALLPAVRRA", "conditions": "protein: recombinant; tags: N-terminal GST; dsDNA, one strand shown", "method_in_brief": "as §1"}, "ELK3": {"molecular_target": "T6, ELK3 (Homo sapiens, UniProt P41970 1-407)", "T6 sequence": "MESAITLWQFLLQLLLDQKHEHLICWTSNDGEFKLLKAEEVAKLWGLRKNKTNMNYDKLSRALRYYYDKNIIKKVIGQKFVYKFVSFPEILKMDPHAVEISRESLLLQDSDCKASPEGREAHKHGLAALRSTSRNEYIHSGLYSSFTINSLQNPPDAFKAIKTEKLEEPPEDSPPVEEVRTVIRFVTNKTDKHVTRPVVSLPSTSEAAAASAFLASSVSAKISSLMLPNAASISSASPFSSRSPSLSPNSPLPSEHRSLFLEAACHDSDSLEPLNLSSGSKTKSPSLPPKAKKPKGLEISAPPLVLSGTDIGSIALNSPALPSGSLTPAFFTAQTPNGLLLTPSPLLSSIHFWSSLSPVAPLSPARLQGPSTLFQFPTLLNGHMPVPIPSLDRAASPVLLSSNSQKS", "conditions": "protein: recombinant; tags: N-terminal GST; dsDNA, one strand shown", "method_in_brief": "as §1"}, "FEV": {"molecular_target": "T7, FEV (Homo sapiens, UniProt Q99581 1-238)", "T7 sequence": "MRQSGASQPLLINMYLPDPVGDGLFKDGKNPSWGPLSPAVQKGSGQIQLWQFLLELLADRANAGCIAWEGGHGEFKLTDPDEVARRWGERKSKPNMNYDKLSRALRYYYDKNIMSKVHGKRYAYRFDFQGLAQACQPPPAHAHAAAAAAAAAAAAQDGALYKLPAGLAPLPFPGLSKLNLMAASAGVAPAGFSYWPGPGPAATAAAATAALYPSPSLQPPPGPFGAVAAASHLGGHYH", "conditions": "protein: recombinant; tags: N-terminal GST; dsDNA, one strand shown", "method_in_brief": "as §1"}, "ETV5": {"molecular_target": "ETV5 (Homo sapiens, UniProt P41161 1-510)", "sequence (P41161 whole entry)": "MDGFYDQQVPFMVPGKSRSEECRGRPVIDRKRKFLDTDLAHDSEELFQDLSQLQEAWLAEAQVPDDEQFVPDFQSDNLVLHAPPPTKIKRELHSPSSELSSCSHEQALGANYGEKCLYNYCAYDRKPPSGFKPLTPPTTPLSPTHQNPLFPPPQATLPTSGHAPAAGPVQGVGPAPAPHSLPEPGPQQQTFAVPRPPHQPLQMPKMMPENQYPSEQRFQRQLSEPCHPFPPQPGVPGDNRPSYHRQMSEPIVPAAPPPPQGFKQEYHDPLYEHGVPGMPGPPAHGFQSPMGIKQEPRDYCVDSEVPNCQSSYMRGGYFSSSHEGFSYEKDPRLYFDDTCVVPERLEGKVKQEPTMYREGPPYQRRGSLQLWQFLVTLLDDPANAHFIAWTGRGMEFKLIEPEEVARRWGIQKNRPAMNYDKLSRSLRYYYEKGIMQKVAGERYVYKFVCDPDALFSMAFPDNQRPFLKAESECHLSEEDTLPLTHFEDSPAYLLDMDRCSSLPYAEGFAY", "conditions": "protein: recombinant; tags: N-terminal GST; dsDNA, one strand shown", "method_in_brief": "as §1"}, "HSF1": {"molecular_target": "HSF1 (Homo sapiens, UniProt Q00613 1-529)", "sequence (Q00613 whole entry)": "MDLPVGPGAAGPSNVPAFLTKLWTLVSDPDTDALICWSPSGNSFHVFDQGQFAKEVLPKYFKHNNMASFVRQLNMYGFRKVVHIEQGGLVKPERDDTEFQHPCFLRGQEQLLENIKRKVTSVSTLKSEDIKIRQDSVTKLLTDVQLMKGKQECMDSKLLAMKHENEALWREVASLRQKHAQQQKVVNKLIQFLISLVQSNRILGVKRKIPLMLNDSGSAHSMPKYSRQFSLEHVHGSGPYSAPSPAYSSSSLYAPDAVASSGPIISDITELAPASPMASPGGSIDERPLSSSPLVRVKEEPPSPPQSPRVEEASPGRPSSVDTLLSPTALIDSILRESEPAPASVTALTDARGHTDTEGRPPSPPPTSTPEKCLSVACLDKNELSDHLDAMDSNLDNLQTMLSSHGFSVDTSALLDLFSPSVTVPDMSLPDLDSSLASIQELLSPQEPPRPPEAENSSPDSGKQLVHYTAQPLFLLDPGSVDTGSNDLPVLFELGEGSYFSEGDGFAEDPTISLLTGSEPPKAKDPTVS", "conditions": "protein: recombinant; tags: N-terminal GST; chain copies: 3; dsDNA, one strand shown", "method_in_brief": "as §1"}, "SPIC": {"molecular_target": "T8, SPIC (Homo sapiens, UniProt Q8N5J4 1-248)", "T8 sequence": "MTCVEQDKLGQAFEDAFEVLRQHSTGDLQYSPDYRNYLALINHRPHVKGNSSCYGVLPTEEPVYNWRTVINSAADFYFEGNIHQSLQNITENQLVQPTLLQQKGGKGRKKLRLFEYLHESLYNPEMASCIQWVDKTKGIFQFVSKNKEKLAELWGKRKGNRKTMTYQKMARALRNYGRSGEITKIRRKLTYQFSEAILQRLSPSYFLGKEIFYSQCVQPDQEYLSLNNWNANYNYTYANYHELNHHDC", "conditions": "protein: recombinant; tags: N-terminal GST; dsDNA, one strand shown", "method_in_brief": "as §1"}, "ELF4": {"molecular_target": "ELF4 (Homo sapiens, UniProt Q99607 1-663)", "sequence (Q99607 whole entry)": "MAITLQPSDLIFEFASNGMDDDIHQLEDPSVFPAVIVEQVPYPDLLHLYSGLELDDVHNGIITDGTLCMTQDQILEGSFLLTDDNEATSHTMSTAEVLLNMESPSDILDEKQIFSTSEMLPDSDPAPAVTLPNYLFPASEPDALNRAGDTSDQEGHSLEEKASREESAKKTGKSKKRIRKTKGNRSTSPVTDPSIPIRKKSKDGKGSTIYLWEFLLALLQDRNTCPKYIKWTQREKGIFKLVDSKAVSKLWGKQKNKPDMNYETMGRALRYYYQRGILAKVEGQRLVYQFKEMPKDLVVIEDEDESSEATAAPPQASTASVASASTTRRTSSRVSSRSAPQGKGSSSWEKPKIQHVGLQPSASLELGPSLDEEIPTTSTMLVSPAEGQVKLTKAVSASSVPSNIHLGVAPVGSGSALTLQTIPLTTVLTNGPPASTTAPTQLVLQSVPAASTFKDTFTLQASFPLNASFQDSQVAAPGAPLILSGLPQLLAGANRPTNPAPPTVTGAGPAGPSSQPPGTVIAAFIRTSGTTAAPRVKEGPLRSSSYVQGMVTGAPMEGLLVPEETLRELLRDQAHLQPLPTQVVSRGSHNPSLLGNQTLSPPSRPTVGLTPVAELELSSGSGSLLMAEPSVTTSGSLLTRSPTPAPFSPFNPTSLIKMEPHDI", "conditions": "protein: recombinant; tags: N-terminal GST; dsDNA, one strand shown", "method_in_brief": "as §1"}, "ELF3": {"molecular_target": "T9, ELF3 (Homo sapiens, UniProt P78545 1-371)", "T9 sequence": "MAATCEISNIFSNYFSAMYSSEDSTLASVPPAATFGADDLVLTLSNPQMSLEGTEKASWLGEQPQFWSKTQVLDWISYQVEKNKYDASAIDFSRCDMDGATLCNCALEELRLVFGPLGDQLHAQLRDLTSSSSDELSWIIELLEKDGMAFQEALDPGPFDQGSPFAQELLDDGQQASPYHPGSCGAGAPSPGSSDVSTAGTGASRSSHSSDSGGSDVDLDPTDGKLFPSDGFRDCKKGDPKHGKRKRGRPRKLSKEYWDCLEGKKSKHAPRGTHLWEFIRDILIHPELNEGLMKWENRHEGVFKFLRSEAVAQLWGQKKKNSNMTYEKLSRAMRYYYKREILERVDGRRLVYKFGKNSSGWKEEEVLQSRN", "conditions": "protein: recombinant; tags: N-terminal GST; dsDNA, one strand shown", "method_in_brief": "as §1"}, "CRX": {"molecular_target": "CRX (Homo sapiens, UniProt O43186 1-299)", "sequence (O43186 whole entry)": "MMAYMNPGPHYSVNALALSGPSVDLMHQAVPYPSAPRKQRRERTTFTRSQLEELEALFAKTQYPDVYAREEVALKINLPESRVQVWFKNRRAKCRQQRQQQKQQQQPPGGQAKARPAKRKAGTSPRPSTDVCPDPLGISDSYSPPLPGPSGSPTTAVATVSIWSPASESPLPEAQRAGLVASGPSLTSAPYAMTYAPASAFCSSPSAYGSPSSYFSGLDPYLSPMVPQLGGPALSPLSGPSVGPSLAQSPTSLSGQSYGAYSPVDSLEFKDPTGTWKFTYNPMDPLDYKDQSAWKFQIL", "conditions": "protein: recombinant; tags: N-terminal GST; dsDNA, one strand shown", "method_in_brief": "as §1"}, "ETV1": {"molecular_target": "ETV1 (Homo sapiens, UniProt P50549 1-477)", "sequence (P50549 whole entry)": "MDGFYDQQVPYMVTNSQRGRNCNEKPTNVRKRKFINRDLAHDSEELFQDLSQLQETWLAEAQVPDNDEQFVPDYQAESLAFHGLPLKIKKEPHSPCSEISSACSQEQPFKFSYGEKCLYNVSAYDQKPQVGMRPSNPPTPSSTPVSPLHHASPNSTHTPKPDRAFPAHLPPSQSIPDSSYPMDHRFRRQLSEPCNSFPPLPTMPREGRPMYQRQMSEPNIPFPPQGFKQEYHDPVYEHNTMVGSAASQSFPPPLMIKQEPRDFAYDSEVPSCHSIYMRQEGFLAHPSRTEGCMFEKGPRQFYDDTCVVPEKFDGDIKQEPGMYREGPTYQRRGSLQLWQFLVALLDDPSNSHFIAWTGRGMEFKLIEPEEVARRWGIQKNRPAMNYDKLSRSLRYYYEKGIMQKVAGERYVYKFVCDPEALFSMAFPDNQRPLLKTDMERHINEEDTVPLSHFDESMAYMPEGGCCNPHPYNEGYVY", "conditions": "protein: recombinant; tags: N-terminal GST; dsDNA, one strand shown", "method_in_brief": "as §1"}},
  "data": [
    {"sequence": "CAAGTA", "values": [
      {"measurement": "binding signal", "setting": "FLI1", "result": "1.09 fold enrichment (6-mer frequency, TF over GST control)"},
      {"measurement": "binding signal", "setting": "ELK1", "result": "1.06 fold enrichment (6-mer frequency, TF over GST control)"},
      {"measurement": "binding signal", "setting": "GABPA", "result": "1.19 fold enrichment (6-mer frequency, TF over GST control)"},
      {"measurement": "binding signal", "setting": "ERG", "result": "1.03 fold enrichment (6-mer frequency, TF over GST control)"},
      {"measurement": "binding signal", "setting": "ELF1", "result": "1.03 fold enrichment (6-mer frequency, TF over GST control)"},
      {"measurement": "binding signal", "setting": "EHF", "result": "1.1 fold enrichment (6-mer frequency, TF over GST control)"},
      {"measurement": "binding signal", "setting": "SPI1", "result": "1.07 fold enrichment (6-mer frequency, TF over GST control)"},
      {"measurement": "binding signal", "setting": "SPIB", "result": "1.01 fold enrichment (6-mer frequency, TF over GST control)"},
      {"measurement": "binding signal", "setting": "ELK3", "result": "1.17 fold enrichment (6-mer frequency, TF over GST control)"},
      {"measurement": "binding signal", "setting": "FEV", "result": "1.04 fold enrichment (6-mer frequency, TF over GST control)"},
      {"measurement": "binding signal", "setting": "ETV5", "result": "1.11 fold enrichment (6-mer frequency, TF over GST control)"},
      {"measurement": "binding signal", "setting": "HSF1", "result": "1.02 fold enrichment (6-mer frequency, TF over GST control)"},
      {"measurement": "binding signal", "setting": "SPIC", "result": "1.09 fold enrichment (6-mer frequency, TF over GST control)"},
      {"measurement": "binding signal", "setting": "ELF4", "result": "1.16 fold enrichment (6-mer frequency, TF over GST control)"},
      {"measurement": "binding signal", "setting": "ELF3", "result": "1.28 fold enrichment (6-mer frequency, TF over GST control)"},
      {"measurement": "binding signal", "setting": "CRX", "result": "1.08 fold enrichment (6-mer frequency, TF over GST control)"},
      {"measurement": "binding signal", "setting": "ETV1", "result": "1.03 fold enrichment (6-mer frequency, TF over GST control)"}
    ]}
  ]
}
